Screening results: PubChem BioAssay, National Center for Advancing Translational Sciences (NCATS)
Sfp inh: Sfp phosphopantetheinyl transferase inhibition; Potency, µM, for the others: largest response in the series, negative = inhibition, usual class: inhibitors; Biochemical Sfp PPTase activity, qHTS; hit rate 3.5% among 310,000;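 further: the enzyme is Sfp with the accession as filed and its product quenches rhodamine fluorescence; 0% = enzyme reaction without inhibitor and -100% = no enzyme wells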
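Fluorescence-quenching assay with 15 nM Sfp, 5 uM rhodamine-CoA and 12.5 uM BHQ-2-labelled ybbR peptide in pH 7.6 Hepes/MgCl2 buffer. Enzyme was pre-incubated with compound for 15 min at room temperature. Rate was taken from the 30-min fluorescence change (525/598 nm).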
HP1b binding inh: HP1-beta chromodomain-methylated histone interaction inhibition. hit rate 0.56% among 390,000. AlphaScreen HP1-beta / biotin-H3K9me3 peptide binding. P83916. Potency, µM (titrated, usually from 114 µM), without a hit: top-dose activity change, negative = inhibition, usual class: inhibitors; further: nearly all actives have a fitted effect of over 70% in size
Target sequence (P83916 whole entry, looked up): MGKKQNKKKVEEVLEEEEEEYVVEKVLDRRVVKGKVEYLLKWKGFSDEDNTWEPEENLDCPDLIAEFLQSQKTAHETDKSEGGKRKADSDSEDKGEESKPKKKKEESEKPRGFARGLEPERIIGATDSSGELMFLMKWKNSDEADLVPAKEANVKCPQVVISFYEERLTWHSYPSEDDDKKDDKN
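Compound inhibition of the preformed complex between 50 nM HP1-beta and 50 nM biotinylated H3K9me3 peptide was read by AlphaScreen. Buffer was PBS pH 7.4 with 0.01% Tween-20. Incubations ran 30 min at room temperature, with 10 ug/mL donor/acceptor beads.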
G9a block: blocks human histone lysine methyltransferase G9a. hit rate 8.8% among 350,000. Q96KQ7. G9a H3K9 monomethylation, AlphaScreen, 2 h. Potency, µM (doses to about 102 µM), without a hit: at the highest dose activity, negative = inhibition, usual class: inhibitors. AID 504332; further: on the % scale 0 is the no-effect control and ±100 the full control effect; nearly all actives have a fitted effect of over 75% in size
Target sequence (Q96KQ7 913-1193 limits assumed): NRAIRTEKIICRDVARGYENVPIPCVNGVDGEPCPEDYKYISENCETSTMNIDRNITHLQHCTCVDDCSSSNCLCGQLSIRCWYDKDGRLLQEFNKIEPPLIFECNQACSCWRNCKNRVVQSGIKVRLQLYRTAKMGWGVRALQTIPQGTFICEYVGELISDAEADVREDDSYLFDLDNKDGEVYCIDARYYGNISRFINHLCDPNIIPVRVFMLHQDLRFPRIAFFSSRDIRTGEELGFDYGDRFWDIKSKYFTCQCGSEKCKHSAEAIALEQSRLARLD
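Signal arises when biotinylated H3K9 peptide, once monomethylated, bridges streptavidin donor and antibody-captured acceptor beads. Enzyme at 20 nM was preincubated 15 min with test compounds; peptide 500 nM and SAM 20 uM then reacted for 2 h.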
BAZ2B inh: inhibitors of human BAZ2B bromodomain; Potency, µM (titrated, usually from 114 µM), inactives show top-dose activity change, negative = inhibition, usual class: inhibitors; AlphaScreen BAZ2B-H3K14Ac peptide displacement; Q9UIF8; hit rate 4.4% among 360,000; further: on the % scale 0 is the no-effect control and ±100 the full control effect; nearly all actives have a fitted effect of over 60% in size
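AlphaScreen luminescence quantifies BAZ2B engagement of H3K14Ac peptide; the protein and biotinylated peptide are both at 50 nM final, buffer PBS pH 7.4 with 0.01% Tween-20, all steps at room temperature.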
12-LOX inh: blocks human arachidonate 12S-lipoxygenase | purified 12hLO, xylenol orange hydroperoxide absorbance | Potency, µM (series often up to 108 µM), without a hit: at the top dose activity change, negative = inhibition, most hits filed as inhibitors | hit rate 1.1% among 580,000 | AID 1671190; further: on the % scale 0 is the no-effect control and ±100 the full control effect
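Purified human 12hLO (150 nM final) in 25 mM Hepes, 0.01% Triton X-100, pH 7.0 was preincubated 15 min at room temperature with compound. Then 40 uM arachidonic acid was added, 30 min. Hydroperoxide was read by Fe-XO absorbance ratio 573/405 nm.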
JMJD2A Tudor inh: inhibitors of human JMJD2A Tudor domain; AlphaScreen JMJD2A-Tudor / H3K4me3 peptide binding; Potency, µM (top dose mostly 114 µM), without a hit: top-dose activity change, negative = inhibition, usual class: inhibitors; hit rate 4.4% among 390,000; AID 504339; further: on the % scale 0 is the no-effect control and ±100 the full control effect; nearly all actives have a fitted effect of over 50% in size
* hit, by the source's call; ? = inconclusive; nt = no result given; [ ] = another dose, or the depositor's remark. Hits are enriched below; roughly 8.7% of the tested compounds scored in any of these assays. The call rests on the fitted dose curve; in most records, active means well fitted curve in the direction sought with a large enough effect; inconclusive means small, poorly fitted or top-dose-only effect, or another doubt; inactive means no such curve, though single readings can be large; an effect the other way counts as inactive or inconclusive. Potency means the concentration at half of the fitted maximal effect.

SMILES	Sfp inh	HP1b binding inh	G9a block	BAZ2B inh	12-LOX inh	JMJD2A Tudor inh
O=C1NC(c2ccccc2)Nc2c1sc(=S)n2-c1ccccc1 (centres undefined)	32µM*	-5%	22µM*	-19%	45µM*	-11%[11.4 µM]
O=C(C1CC1)N1CCC(Oc2cnc3c(ccn3-c3cncnc3)c2)CC1	nt	nt	nt	nt	8%[176 µM]	nt
Nc1ccccc1SCC(=O)Nc1nc(-c2ccccc2)cs1	-15%	-7%	nt	?	-4%	?
COc1ccc(-c2cc3ccccc3[nH]2)cc1	5%	?	nt	-21%	?	7.1µM*
FC(F)(F)c1ccccc1-c1cncnc1Nc1ccccc1	5%	nt	nt	nt	25µM*	nt
O=C1NCc2ccccc2CC12CCN(CC1=CCCCC1)C2 (centres undefined)	nt	nt	nt	nt	18%[6.33 µM]	nt
NC(=O)c1cc2ccccc2o/c1=N\NC(=O)c1ccccc1O	-13%	48%	32µM*	?	-13%	-20%
O=C(COC(=O)c1ccccc1Nc1ccccc1)NCc1ccccc1Cl	-18%	18%	-1%	1%	-11%	-7%
CCCNc1c(N)n(-c2ccccc2)c(=O)[nH]c1=O	-11%	14%	35µM*	56µM*	41%	?
COc1cc(C(=O)N2CCN(Cc3ccc4c(c3)OCO4)CC2)cc(OC)c1OC	-25%	?	20µM*	79µM*	?	0.89µM*
COc1ccc(C)cc1NC(=O)CCC(=O)Nc1nnc(C2CCCCC2)s1	-6%	33%	1%	-23%	4%	-2%
COc1ccc(CNC(=O)[C@H](C)NC(=O)[C@@H]2Cc3ccccc3CN2)cc1	-2%	19%	71µM*	?	-24%	-9%
CN(Cc1cccnc1)c1nc2c(c(=O)[nH]1)CCN(Cc1ccc(C(F)(F)F)cc1)CC2	nt	nt	nt	nt	44%	nt
Cc1csc(CNC(=O)c2cc(C)c(C)s2)n1	nt	nt	nt	nt	18%	nt
NS(=O)(=O)CCCC(=O)O	nt	nt	nt	nt	-3%	nt
CCC(c1cccs1)N1C(=O)[C@H]2CN(S(=O)(=O)c3cc(F)ccc3F)C[C@H]2C1=O (some centres undefined)	nt	nt	nt	nt	2%	nt
Cc1ccc(S(=O)(=O)N=Nc2c(O)[nH]c3ccccc23)cc1C	-1%	47%	4.5µM*	-35%	?	35µM*
Cc1ccc(C(=O)NNC(=S)NC(=O)COc2ccccc2)cc1	56µM*	-24%	1.3µM*	11%	?	13µM*
Cc1nc(Cn2cc(S(=O)(=O)N(C)C)ccc2=O)no1	nt	nt	nt	nt	27%	nt
COC(=O)c1c(NC(=O)COC(=O)c2ccc(NC(=O)CC#N)cc2)sc2c1CCCCC2	-24%	-17%	-2%[59 µM]	45µM*	-18%	45µM*
C=CCc1ccc(OCC(O)CN2CCN(c3ccccc3OC)CC2)c(OC)c1 (centres undefined)	-8%	3%	-22%[2.33 µM]	?	?	-22%
CCC(C)C(=O)NC1CCN(c2cnn(Cc3ccccc3)c(=O)c2)CC1 (centres undefined)	nt	nt	nt	nt	49%	nt
C/C(=N/Nc1ccc(S(=O)(=O)Nc2ccccc2)cc1[N+](=O)[O-])c1cccnc1	nt	nt	nt	nt	-2%	nt
OC1=C(O)c2nc3cc(C(F)(F)F)ccc3nc21	50µM*	5%	?	-30%	?	-22%
O=[N+]([O-])c1ccc(N2CCCCC2)s1	50µM*	?	22µM*	-31%	?	-25%
SMILES	Sfp inh	HP1b binding inh	G9a block	BAZ2B inh	12-LOX inh	JMJD2A Tudor inh
COc1ccc(OCc2nc(C#N)c(N3CCN(c4ccc(OC)cc4)CC3)o2)cc1	3%	-7%	11µM*	?	-1%	?
Nc1nc(=S)c2ncn(C3OC(CO)C(O)C3O)c2[nH]1 (centres undefined)	6.3µM*	?	2µM*	45µM*	?	7.9µM*
C=CCSC1=C(C#N)C(c2ccccc2OC)CC(=O)N1 (centres undefined)	56µM*	26%	?	13%	?	-7%
CC(C=CC=C(C)C=CC1=C(C)CCCC1(C)C)=CC=CC=C(C)C=CC=C(C)C=CC1=C(C)CCCC1(C)C	nt	nt	nt	nt	0%	nt
Cc1cc(Oc2ccc(Cl)cc2)nc(-c2ccccn2)n1	13%	15%	18µM*	-2%	136%	-19%
COc1ccc(NC(=O)COC(=O)c2cc3c(s2)CCC3)cc1	nt	?	10%[12.7 µM]	79µM*	nt	?
O=C(Cc1c[nH]c2ccccc12)N1CCC2(CC1)CC(CO)N(C(=O)c1ccccc1)C2 (centres undefined)	nt	nt	nt	nt	0%	nt
CCOc1cc2[nH]c(=S)n(Cc3ccc(C(=O)NCCCN(CC)CC)cc3)c(=O)c2cc1OCC	-3%	-4%	35µM*	-17%	-13%	?
Cc1ccc(Nc2nc(N)nc(CN3CCCCCC3)n2)cc1	-10%	28%	?	11µM*	0%[57.4 µM]	50µM*
COc1ccc2c(c1)OCC(CNC(=O)c1cnn3ccccc13)C2 (centres undefined)	nt	nt	nt	nt	-36%	nt
CC1(C)CC(NC(=S)Nc2ccccc2)CC(C)(CNC(=S)Nc2ccccc2)C1 (centres undefined)	nt	nt	nt	nt	28µM*	nt
CCOc1ccc(NC(=O)c2c(NCc3sccc3C)sc3c2CCCCC3)cc1	nt	-22%	8.9µM*	-38%	?	?
O=C1c2cccc3cccc(c23)C(=O)N1CCN1CCN(C(=S)Nc2ccc(F)cc2)CC1	11%	nt	14%[59 µM]	3%	nt	nt
CCOc1ccc(CC(=O)N2CCCN(c3cc(-c4ccc(OC)cc4)[nH]n3)CC2)cc1OCC	nt	nt	nt	nt	56%	nt
COc1cc(CNC(c2ccccc2)c2ccccc2)cc(OC)c1	nt	nt	nt	nt	27%	nt
CC(C)OCCCNC(=S)NCCc1ccccc1	nt	nt	nt	nt	-5%	nt
CCOC(=O)c1sc(NC(=O)CNCc2ccccn2)c(C(=O)OCC)c1C	9%	9%	nt	28µM*	-16%	?
C#CCOCCOCCOCCNc1nc(N2CCN(C(=O)[C@H](CCCN=C(N)N)n3cc(C(N)[C@@H](C)CC)nn3)CC2)nc(N2CCN(C(=O)[C@H](CCC(=O)O)n3cc([C@@H](N)CO)nn3)CC2)n1 (some centres undefined)	nt	3%	nt	nt	18%	25µM*
O=C(NCc1nnc2c(-c3nc(C4CC4)no3)cccn12)c1c[nH]c2ccccc12	nt	nt	nt	nt	66%	nt
COc1ccc(Nc2cc(C)nc(NCc3ccccc3)n2)cc1	32µM*	-31%	50µM*	-36%	?	?
